According to PubChem BioAssay (NCI):
The panel holds about 79,000 compounds, 15% with a hit somewhere; the sample as a whole holds those more often. Rule as the data show it: active = growth inhibition above about 70%; inactive = the rest.

Key:
[1] = NCI Yeast Anticancer Drug Screen. Data for the rad50 strain (AID 155);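 also: 0% = growth of vehicle-only cultures of the same strain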; settings: S. cerevisiae rad50 strain growth inhibition; at 50.0 µM; active compounds read high
In short: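 Compounds were tested on a yeast strain with an engineered DNA damage repair alteration; the reported value is growth inhibition normalised to vehicle treatment.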

[2] = NCI Yeast Anticancer Drug Screen. Data for the mec2-1 strain (AID 157); settings: S. cerevisiae mec2-1 strain, at 50.0 µM, active compounds read high
In short: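 Each compound was tested on mec2-1 yeast, a strain altered in DNA damage repair or cell cycle control. Growth inhibition is reported relative to vehicle.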

[3] = NCI Yeast Anticancer Drug Screen. Data for the sgs1 mgt1 strain (AID 161);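 also: 0% = growth of cultures given vehicle only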; settings: S. cerevisiae sgs1 mgt1 strain, at 50.0 µM, active compounds read high
In short: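 Genetically altered yeast, compound exposure, growth inhibition relative to vehicle.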

[4] = NCI Yeast Anticancer Drug Screen. Data for the cln2 rad14 strain (AID 165);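 also: 0% = growth equal to vehicle treated cultures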; settings: S. cerevisiae cln2 rad14 strain, at 50.0 µM, active compounds read high
In short: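 Test compounds were added to cln2 rad14 yeast cultures; inhibition of growth was then determined by comparison with vehicle treatment.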

[5] = NCI Yeast Anticancer Drug Screen. Data for the bub3 strain (AID 167); settings: S. cerevisiae bub3 mutant strain, at 50.0 µM, active compounds read high
In short: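 Growth of a checkpoint-deficient yeast mutant is measured after compound exposure. Values represent inhibition relative to vehicle.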

[6] = NCI Yeast Anticancer Drug Screen. Data for the mlh1 rad18 strain (AID 175); settings: S. cerevisiae mlh1 rad18 strain growth inhibition; at 50.0 µM; active compounds read high
In short: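 Inhibition values reflect reduced growth of mutant yeast versus vehicle-treated controls following compound exposure; the mutations affect DNA damage repair.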

Measured: growth inhibition

O=C(O)C(C(=O)O)C(c1ccccc1)c1ccccc1Br (stereo not drawn)
inactive: [1] 5.15% | [2] 17.1% | [3] 28.1% | [4] -184% | [5] 23.9% | [6] 29.5%

O=C(Cc1ccc([N+](=O)[O-])c([N+](=O)[O-])c1CC(=O)C(=O)Nc1cc(Cl)ccc1Cl)C(=O)Nc1cc(Cl)ccc1Cl
inactive: [1] -16% | [2] -23.8% | [3] -14.8% | [4] 12.3% | [5] 25.1% | [6] -4.3%

O=C1OCC/C1=C\c1cccc2ccccc12
inactive: [1] 5.2% | [2] 2.4% | [3] -3.45% | [4] 12.5% | [5] -5% | [6] 6.35%
